In PubChem BioAssay (NCATS):
Inconclusive results are not listed. Activity calls are given as the source filed them. Unless noted, calls come from the whole dose curve; as a rule, active = well fitted curve in the direction sought with a large enough effect; inconclusive = small, poorly fitted or top-dose-only effect, or another doubt; inactive = no such curve, though single readings can be large; an effect the other way counts as inactive or inconclusive. Where a SMILES comes first, the peptide text is derived from it. Bridges are numbered along the chain shown (N, C = ends). [ ]: non-standard residue; d: D form. hArg = N=C(N)NCCCC[C@H](N)C(=O)O; Mpa = O=C(O)CCS

How the values were obtained:
[1] = qHTS Assay for Identifying Gametocytocidal Compounds (AID 743244);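 note: % is set by controls: 0 for no effect and ±100 for the full control effect; actives lower the fluorescent signal which means gametocytes are killed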; conditions: P. falciparum 3D7 stage III-V gametocytes, alamarBlue, 72 h; max response: stronger effect = lower value
Outline: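 P. falciparum 3D7 stage III–V gametocytes (20,000 cells/well) were exposed to compounds for 72 h at 37 °C, 5% CO2. AlamarBlue was then added for 24 h; decreased resorufin fluorescence (Ex 525/Em 598 nm) indicated loss of viability.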

[2] = qHTS assay for measurement of the activity of small molecule inhibitors on Zika virus induced Caspase-3 activity in human iPSC derived neural progenitor cells (hNPCs) (AID 1224857); note: % of control where 0% means no effect; nearly all actives have a fitted effect of over 65% in size
Outline: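 hNPCs seeded 350 cells/well, cultured 16–20 h; compounds added 1 h before ZIKV (2 FFU/cell), 37 C 6 h. Caspase-Glo 3/7 luminescence after 30 min RT; % inhibition from induction scaled to uninfected (0%) and infected (100%) wells.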

[3] = qHTS assay to identify small molecule inhibitors of chordoma cells - UCH-1 (AID 1259355); note: % is set by controls: 0 for no effect and ±100 for the full control effect; nearly all actives have a fitted effect of over 55% in size
Outline: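 Luminescent ATP read-out (CellTiter-Glo, 30min at room temperature) measured viability of UCH-1 cells exposed for 48hr to test drugs at 15 concentrations, co-dosed with a five-agent combination of auranofin, camptothecin, doxorubicin, rubitecan and topotecan.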

[4] = qHTS assay to identify small molecule inhibitors of chordoma cells - UCH-2 (AID 1259356); note: % is set by controls: 0 for no effect and ±100 for the full control effect
[5] = target: Peroxisome proliferator-activated receptor alpha (Homo sapiens) (UniProt Q07869); assay: qHTS assay for small molecule agonists of the peroxisome proliferator-activated receptor alpha (PPARalpha) signaling pathway (AID 651778); conditions: PathHunter PPARalpha complementation, chemiluminescence, 6 h; stronger effect = higher value; note: % of control where 0% means no effect
Sequence of Peroxisome proliferator-activated receptor alpha (Homo sapiens) (Q07869 whole entry, looked up): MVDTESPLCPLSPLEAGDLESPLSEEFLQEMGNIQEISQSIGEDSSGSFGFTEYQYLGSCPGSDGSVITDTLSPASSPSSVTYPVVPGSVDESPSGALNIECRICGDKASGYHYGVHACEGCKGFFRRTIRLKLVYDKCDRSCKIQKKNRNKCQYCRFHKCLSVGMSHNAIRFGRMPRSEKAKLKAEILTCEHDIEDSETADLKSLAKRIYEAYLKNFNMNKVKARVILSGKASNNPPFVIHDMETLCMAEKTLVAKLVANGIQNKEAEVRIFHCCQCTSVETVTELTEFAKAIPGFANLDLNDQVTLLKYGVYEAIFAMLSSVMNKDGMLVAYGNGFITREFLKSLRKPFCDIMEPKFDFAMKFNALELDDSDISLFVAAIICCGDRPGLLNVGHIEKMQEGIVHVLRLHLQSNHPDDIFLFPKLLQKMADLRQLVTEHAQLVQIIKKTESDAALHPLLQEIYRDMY
Outline: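 Cells plated at 2,000/well and held overnight at 37 C, 5% CO2, then compound added by pin tool for 6 hr; after PathHunter detection reagent and 60 min at room temperature, chemiluminescence from enzyme complementation was read.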

[6] = target: Nuclear receptor ROR-gamma (Homo sapiens) (UniProt P51449); assay: qHTS assay for small molecule antagonists of the retinoid-related orphan receptor gamma (ROR-gamma) signaling pathway (AID 651802);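 note: luciferase reporter luminescence driven by ROR response element; % is set by controls: 0 for no effect and ±100 for the full control effect; nearly all actives have a fitted effect of over 60% in size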
Sequence of Nuclear receptor ROR-gamma (Homo sapiens) (P51449 whole entry, looked up): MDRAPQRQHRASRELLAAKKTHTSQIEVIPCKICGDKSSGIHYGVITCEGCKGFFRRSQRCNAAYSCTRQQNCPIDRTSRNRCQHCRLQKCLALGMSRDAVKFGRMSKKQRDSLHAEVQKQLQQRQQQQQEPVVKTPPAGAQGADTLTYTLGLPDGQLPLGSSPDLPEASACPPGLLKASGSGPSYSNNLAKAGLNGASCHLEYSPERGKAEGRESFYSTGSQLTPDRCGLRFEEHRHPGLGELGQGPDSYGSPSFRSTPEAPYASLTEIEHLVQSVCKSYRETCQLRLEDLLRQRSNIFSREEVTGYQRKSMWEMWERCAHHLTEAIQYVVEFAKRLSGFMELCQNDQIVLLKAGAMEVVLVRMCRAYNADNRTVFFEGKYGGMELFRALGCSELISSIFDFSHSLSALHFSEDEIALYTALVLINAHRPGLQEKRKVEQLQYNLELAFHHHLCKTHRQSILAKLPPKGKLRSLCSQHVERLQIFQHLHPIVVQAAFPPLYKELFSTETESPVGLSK
Outline: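 CHO cells with TET-inducible ROR-gamma and RORE-luciferase reporter, dosed then doxycycline-induced. After 16 h at 37C, One-Glo luminescence read; decreased signal indicates antagonism.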

[7] = qHTS assay for small molecule antagonists of the retinoid-related orphan receptor gamma (ROR-gamma) signaling pathway - cell viability counter screen (AID 720652; active = well fitted curve in the direction sought with a large enough effect in the repeat runs; an effect the other way counts as inactive or inconclusive;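 note: compound exposure lasted 16 hr before ATP read; % is set by controls: 0 for no effect and ±100 for the full control effect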)
Outline: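 CHO cells carrying TET-inducible ROR and RORE-luciferase reporter, plated 5 hr, then dosed with compound plus doxycycline. After 16 hr at 37 C, viability read as intracellular ATP by CellTiter-Glo luminescence.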

[8] = qHTS assay for small molecule agonists of the antioxidant response element (ARE) signaling pathway measured by Nrf2-dependant transcriptional activity - cell viability counter screen (AID 720653; active = well fitted curve in the direction sought with a large enough effect in the repeat runs; an effect the other way counts as inactive or inconclusive; note: % is set by controls: 0 for no effect and ±100 for the full control effect); conditions: ARE-bla HepG2 viability, CellTiter-Glo ATP luminescence, 16 h; stronger effect = lower value
Outline: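 ARE-bla HepG2 cells (2,000/well) rested 5 hrs at 37C/5% CO2, then exposed to compounds in DMSO for 16 hrs. Viability was read in the same wells as intracellular ATP by luminescence, 30 min at room temperature after reagent addition.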

[9] = qHTS assay for cell viability of HEK293 cells (AID 743288); conditions: ATP luminescence (CellTiter-Glo), 18 h, stronger effect = lower value; note: % is set by controls: 0 for no effect and ±100 for the full control effect; nearly all actives have a fitted effect of over 50% in size
Outline: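 Total intracellular ATP, measured with a luciferase-coupled reagent, indicates the number of viable HEK293 cells. Exposure to test chemicals lasts 18 h at 37 C in 1,536-well format at 2,000 cells/well.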

[10] = qHTS assay for cell viability of the p53RE-bla HCT-116 cell line (AID 743292); note: % is set by controls: 0 for no effect and ±100 for the full control effect; nearly all actives have a fitted effect of over 55% in size
Outline: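 Quantitative high-throughput format: compounds in DMSO were pinned onto p53RE-bla HCT-116 cells (4,000/well) and incubated 16 h at 37 C. Total intracellular ATP, read by CellTiter-Glo luminescence, reflects viable cell number.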

[11] = qHTS profiling for inhibitors of Plasmodium falciparum (3D7) proliferation (AID 743322);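 note: infected erythrocytes exposed to compound for 72 h before lysis; 100% = DMSO vehicle wells and 0% = 0.29 µM artemisinin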; conditions: P. falciparum 3D7 proliferation; at 28.7 µM (top of the series)
Outline: (§1)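 Erythrocytes infected with P. falciparum (0.3% parasitemia, 2.5% hematocrit) incubated with compounds 72 h at 37 C, 5% CO2. Lysis with saponin/Triton buffer containing SYBR Green I, overnight at room temperature in the dark; DNA fluorescence (485/535 nm) normalised to 0.29 uM artemisinin and DMSO.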

[12] = qHTS profiling for inhibitors of Plasmodium falciparum (DD2) proliferation (AID 743323; call rule not given here); conditions: lower = more inhibition; at 28.7 µM (top of the series)
Outline: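 Parasite proliferation measured via DNA-dye fluorescence, as uninfected erythrocytes lack DNA. Cultures at 0.3% parasitemia and 2.5% hematocrit incubated 72 h with compound; signal scaled between vehicle and 0.29 uM artemisinin wells.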

[13] = qHTS profiling of the MIPE4 collection as inhibitors of Plasmodium falciparum (3D7) proliferation (AID 743344; call rule not given here;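 note: scaled between DMSO vehicle wells and 0.29 µM artemisinin as full inhibition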); conditions: P. falciparum 3D7 in erythrocytes, SYBR Green DNA fluorescence, 72 h; at 9.64 µM (top of the series) unless noted
Outline: as §1

[14] = qHTS profiling of the MIPE4 collection as inhibitors of Plasmodium falciparum (DD2) proliferation (AID 743345; call rule not given here); conditions: P. falciparum Dd2 in erythrocytes, SYBR Green DNA, 72 h; at 9.64 µM (top of the series) unless noted
Outline: as §1

[15] = qHTS profiling of the MIPE4 collection as inhibitors of Plasmodium falciparum (DD2) proliferation (Rep 2) (AID 743346; call rule not given here); conditions: P. falciparum Dd2 in erythrocytes, SYBR Green DNA, 72 h; at 9.64 µM (top of the series) unless noted
Outline: as §1

[16] = qHTS profiling of the MIPE4 collection as inhibitors of Plasmodium falciparum (HB3) proliferation (AID 743347; call rule not given here;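 note: plate controls were DMSO vehicle wells for no effect and artemisinin wells for full effect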); conditions: P. falciparum HB3 in erythrocytes, SYBR Green DNA, 72 h; at 9.64 µM (top of the series) unless noted
Outline: as §1

[17] = qHTS assay for small molecule agonists of the antioxidant response element (ARE) signaling pathway measured by Nrf2-dependant transcriptional activity (AID 720636; active = well fitted curve in the direction sought with a large enough effect in the repeat runs; an effect the other way counts as inactive or inconclusive;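 note: HepG2 cells with an ARE-driven luciferase reporter; % of control where 0% means no effect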)
Outline: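 First, ARE-luc HepG2 cells attached for 6 hr at 37 C in 1% dialyzed FBS medium. Next, compound or DMSO was added and incubated 16 hr. Finally, ONE-Glo reagent was added and luminescence measured after 30 min.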

NS(=O)(=O)c1ccc(NC(=O)CCC(=O)O)cc1
inactive: max response [1] -3.82% | outcome [2] | outcome [3] | outcome [4]

CC1(C)S[C@@H]2[C@H](N=CN3CCCCCC3)C(=O)N2[C@H]1C(=O)O
inactive: max response [1] -2.77% | outcome [2] | outcome [3]

CCCCOC(=O)c1ccc(N)cc1
inactive: max response [5] -1.13% | outcome [6] | outcome [7] | max response [8] -19.9% | max response [1] -1.98% | max response [9] 3.29% | outcome [10] | outcome [2] | outcome [3] | outcome [4]

CC(C)NC[C@@H](O)COc1ccc(CC(N)=O)cc1
inactive: max response [1] 23.6% | outcome [2] | outcome [3] | outcome [4]

CC(C)CCOC(=O)c1ccc(N(C)C)cc1
inactive: max response [1] -13.7% | outcome [2] | outcome [3] | outcome [4]

CC(=O)N1C[C@H](O)C[C@H]1C(=O)O
inactive: max response [1] 11.8% | outcome [2] | outcome [3] | outcome [4]

c1ccc2[nH]ccc2c1
inactive: max response [1] -5.55% | outcome [2] | outcome [3] | outcome [4]

Cc1c(C)c2c(c(C)c1OC(=O)c1cccnc1)CC[C@@](C)(CCC[C@H](C)CCC[C@H](C)CCCC(C)C)O2
inactive: max response [1] 6.89% | outcome [2] | outcome [3] | outcome [4]

C=CCSCC1Nc2cc(Cl)c(S(N)(=O)=O)cc2S(=O)(=O)N1 (centres undefined)
inactive: max response [1] 15.7% | outcome [2] | outcome [3] | outcome [4]

NCc1ccc(S(N)(=O)=O)cc1
inactive: max response [1] -0.707% | outcome [2] | outcome [3]

Cc1ccccc1N=Nc1ccc(N=Nc2c(O)ccc3ccccc23)c(C)c1
inactive: max response [1] 7.02% | outcome [2] | outcome [3] | outcome [4]

CCOc1cc(NC(C)=O)ccc1C(=O)OC
inactive: max response [1] 7.76% | outcome [2] | outcome [3] | outcome [4]

CC(CN(C)C)C(C)(O)Cc1ccc(Cl)cc1 (centres undefined)
inactive: max response [1] -5.22% | outcome [2] | outcome [3] | outcome [4]

CCCCCCCCCCOc1cc2c(=O)c(C(=O)OCC)c[nH]c2cc1OCC
7.74% [at 28.5 µM]: parasite growth, % of DMSO control [13]
0.552%: remaining parasite growth % (stronger effect = lower value) [11]
2.1%: activity, percent of control [12]
3.33% [at 28.5 µM]: growth, % of control [16]
inactive: max response [1] -3.15% | activity change, negative = inhibition [2] 9.1% [at 4.53 µM] | outcome [3] | outcome [4]
14.5% [at 28.5 µM]: parasite growth, % of control (lower = inhibition) [15]
7.98% [at 28.5 µM]: parasite growth remaining, % of DMSO control (lower = more inhibition) [14]

NC(=O)[C@@H]1CSSCCC(=O)N[C@@H](CCCCN=C(N)N)C(=O)NCC(=O)N[C@@H](CC(=O)O)C(=O)N[C@@H](Cc2c[nH]c3ccccc23)C(=O)N2CCC[C@H]2C(=O)N1 ([Mpa][hArg]GDWPC-NH2; disulfide 1-7)
inactive: max response [1] 6.22% | outcome [2] | outcome [3] | outcome [4]

Cc1c(NC(=O)c2cccnc2)c(=O)n(-c2ccccc2)n1C
inactive: max response [1] -5.32% | outcome [2] | outcome [3] | outcome [4]

C[C@]1(Cn2ccnn2)[C@H](C(=O)O)N2C(=O)C[C@H]2S1(=O)=O
inactive: max response [1] 9.4% | outcome [2] | outcome [3] | outcome [4]

Cc1cccc(C)c1NC(=O)CC12CCCN1CCC2
inactive: max response [1] 0.37% | outcome [2] | outcome [3] | outcome [4]

O=C(O)COC(=O)Cc1ccccc1Nc1c(Cl)cccc1Cl
inactive: max response [1] 5.55% | outcome [2] | outcome [3] | outcome [4]

O=C(NCC(O)CO)c1c(I)c(C(=O)NCC(O)CO)c(I)c(N(CCO)C(=O)CO)c1I (centres undefined)
inactive: max response [1] 8.95% | outcome [2] | outcome [3] | outcome [4]

C=CCNC(N)=S
inactive: max response [5] -1.33% | outcome [17] | outcome [7] | max response [8] 0.701% | max response [1] 5.17% | max response [9] -7.7% | outcome [10] | outcome [2] | outcome [3]

NC(=O)CCCCC1CCSS1 (centres undefined)
inactive: max response [1] 0.706% | outcome [2] | outcome [3] | outcome [4]

C[N+](C)(C)CC[N+]1(C)Cc2c(Cl)c(Cl)c(Cl)c(Cl)c2C1
inactive: max response [1] -6.87% | outcome [2] | outcome [3] | outcome [4]

Cc1c(Cn2ccnc2)c2ccccc2n1CCC(=O)O
inactive: max response [1] -9.07% | outcome [2] | outcome [3] | outcome [4]

COc1nccnc1NS(=O)(=O)c1ccc(N)cc1
inactive: max response [1] -9.73% | outcome [2] | outcome [3] | outcome [4]

NS(=O)(=O)c1cc2c(cc1C(F)(F)F)NCNS2(=O)=O
inactive: max response [1] -4.2% | outcome [2] | outcome [3] | outcome [4]

Cc1cccc(Nc2ccccc2C(=O)O)c1C
inactive: outcome [17] | max response [8] -4.01% | max response [1] 4.7% | max response [9] 2.21% | outcome [10] | outcome [2] | outcome [3] | outcome [4]

CC(C)c1cc2c(cc1S(=O)(=O)O)[C@@]1(C)CCC[C@@](C)(C(=O)O)[C@@H]1CC2
inactive: max response [1] -8.74% | outcome [2] | outcome [3] | outcome [4]

NNC(=O)CP(=O)(c1ccccc1)c1ccccc1
inactive: max response [1] -4.41% | outcome [2] | outcome [3] | outcome [4]

CCCNC(C)(C)COC(=O)c1ccccc1
inactive: max response [1] 5.84% | outcome [2] | outcome [3] | outcome [4]
